# Test results as given in PubChem BioAssay AID1347428 (National Center for Advancing Translational Sciences (NCATS), 2020).
# Hit rate of the full screen: of about 91,000 compounds, about 290 (0.32%) were called active. About 7% were inconclusive and are not listed. Shown is part of a subset that was picked to be rich in actives. A number with no mark means an inactive call. Calls come from the whole dose curve; as a rule, active = well fitted inhibition curve with a large enough effect; inconclusive = small, poorly fitted or top-dose-only effect; inactive = no such curve, though single readings can be large or run the other way.
# Target: Single-stranded DNA cytosine deaminase (Homo sapiens) (UniProt Q9GZX7)
# Sequence (Q9GZX7 whole entry, looked up): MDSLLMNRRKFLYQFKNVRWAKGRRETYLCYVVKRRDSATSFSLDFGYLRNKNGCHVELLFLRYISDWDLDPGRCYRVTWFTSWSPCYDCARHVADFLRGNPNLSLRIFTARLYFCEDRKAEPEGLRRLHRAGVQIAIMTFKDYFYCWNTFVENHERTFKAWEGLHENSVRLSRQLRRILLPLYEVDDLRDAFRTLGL
# Assay: Primary qHTS assay for inhibitors of Activation Induced Cytidine Deaminase (AID): AID signal; note: nearly all actives have a fitted effect of over 25% in size
# Conditions: AID deamination FRET fluorescence, UDG-coupled, 4 h; series mostly up to 115 µM; activity change, negative = inhibition: at the top concentration
# Source text: Assay Provider (PI) Patricia Gearhart Ph.D.
# National Institute on Aging
# National Institute of Health (NIH), Bethesda, MD
# Assay Provider (PI) Rahul Kohli Ph.D.
# Perelman School of Medicine
# University of Pennsylvania, Philadelphia, PA
# Activation-Induced Deaminase (AID) is a cytosine deaminase which converts cytosine into uracil within stretches of ssDNA. The presence of uracil in DNA initiates a cascade of mutagenic DNA repair to introduce point mutations and DNA double strand breaks. Specific targeting of AID to the immunoglobulin heavy chain loci (Igh) promotes mutagenesis in the antibody variable region for somatic hypermutation (SHM) or switch regions leading to class switch recombination (CSR). However, AID also plays a role in accumulating unnecessary mutations across the genome. Mis-targeting of AID results in the initiation of tumor development and leads to greater drug resistance among cancer cells when continually expressed. To identify an AID inhibitor, a small molecule library will be screened in collaboration with NCATS core facility at NIH. To confirm biological function, inhibitors will be examined in an in vitro murine B-cell activation assay and subsequent secondary validation screens. Top molecules will be further screened to identify inhibitory efficacy against a wild type primary splenocytes assay. Using these approaches, we hope to identify a small molecule with great efficacy and low toxicity for use as a molecular probe to further characterize AID's intricacies, or even as a therapeutic.
# A FRET based analysis of cytosine deamination, was developed to identify potential inhibitors of AID catalytic activity. This screen has two signal output, Read 1 evaluates the AID inhibition response. The second readout (Read 2) evaluates UDG response and is uses as a counterscreen to exclude false positive inhibitors. Inhibition in AID and inactivity in the UDG signal is the desired outcome for this assay.
# SEQUENCE No. (e.g., 1, 2, 3, etc.); […] (e.g., Cells, Incubation, Reagent, etc.); VALUE; DESCRIPTION
# 1a; Reagent; 3 uL; [4/3x] 1 uM AID/2.67 U/mL UDG
# 1b; Reagent; 3 uL; 2 U/mL UDG
# 1c; Reagent; 3 uL; 1 uM AID
# 2a; Compound; 46 nL; Follow-up plates (0.64 uM - 10 mM)
# 2b; Control; 46 nL; ATA ([…] - 10 mM)
# 3; Time; 10 min; incubation at room temperature
# 5; Time; 4 hr; incubation at room temperature
# 6; Reagent; 4 uL; [2x] 250 mM NaOH
# 7; Time; 15 sec; centrifuge at 1000 rpm
# 8; Time; 30 min; incubation at room temperature
# 9a; Detection; fluorescence (Read 1: AID); EnVision (PerkinElmer) plate reader, 540 excitation and 590 emission filters
# 9b; Detection; fluorescence (Read 2: UDG); EnVision (PerkinElmer) plate reader, 560 excitation and 665 emission filters
# NOTES (numbers refer to sequence above)
# 1a; Reagents were dispensed in a medium-binding black solid-bottom Greiner plates (789176F) using a BioRptr liquid dispenser. Dispense 3 uL of [4/3x] 1 uM AID (provided by Kohli lab) and [4/3x] 2 U/mL UDG (NEB M0280L) into columns 1, 2, 5 to 48.
# 1b; Dispense 3 uL of [4/3x] 2 U/mL UDG into column 3.
# 1c; Dispense 3 uL of [4/3x] 1 uM AID into column 4.
# 2a; Compound (7-points [uM] (0.64; 3.2; 16; 80; 400; 2,000; 10,000; 20,000) double pin-transferred (Dip Factor = 2) using the Kalypsys (Wako USA) pintool equipped with a 1536 pinhead for a final concentration range of 7.32 nM - 114 uM. […]
# 9a; Fluorescence signal (column label AID) was read using the EnVision plate reader. […]
# % is set by controls: 0 for no effect and ±100 for the full control effect; potency is the fitted concentration of half-maximal effect.
SMILES,Potency,"activity change, negative = inhibition"
CC(=O)c1c(O)c(C)c(O)c(Cc2c(O)c3c(c(C(=O)/C=C/c4ccccc4)c2O)OC(C)(C)C=C3)c1O,28.2 µM (active),
Cc1cccc2c(CCN)c[nH]c12,,1.94%
COC1CC(OC2CCC3(C=O)[C@H]4CCC5(C)C(C6=CC(=O)OC6)CCC5(O)[C@@H]4CCC3(O)C2)OC(C)C1O (stereo not given in full),,5.64%
COc1cccc(CNCCc2ccccc2)c1,,0.963%
O=C(O)CCS(=O)(=O)C(Cl)Cl,,2.04%
